Measured values published in the supplement of paper PMC12636033.
± gives the standard deviation of the averaged measurements. The full ranking holds about 33,000 sequences; the median of “E-score (rank enrichment, -0.5 to 0.5)” is about -0.0028, and the highest 2% start at about 0.23. The sample as a whole holds a higher share of the highest values than the screen did.

System: 2Sb-muMax20 (muMax20 with two 1,3-bis(methyl)benzene Cys staples, A13C/A17C and Q88C/A92C, C-terminal Lys)
Assay: PBM 8-mer E-score (E-score (rank enrichment, -0.5 to 0.5)); higher = stronger preferential binding
Protocol: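 Protein binding microarray (universal PBM chip covering all 10-mers in fixed probe flanks) with chemically synthesized human Max(13-93) bHLH-LZ analogs (not full-length Max) bearing noncanonical residues (hArg, Tha, Aib, Nle at 65) and aromatic Cys staples. Read-out per 8-mer (and its reverse complement): E-score (rank-based enrichment, -0.5 to 0.5) and Z-score of median probe intensity.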

Sequence	PBM 8-mer E-score
CGTACCCC	0.246 ± 0.015
CATACAGA	-0.0476 ± 0.0072
CGATCCAA	-0.286 ± 0.0083
AGCCCCGG	-0.0543 ± 0.054
ATAAGACC	0.114 ± 0.078
ATACAGTG	0.237 ± 0.028
CCTTATAC	0.175 ± 0.015
AGATGATC	-0.147 ± 0.013
CAGCCCAA	0.0925 ± 0.0081
ACATATCA	0.2689 ± 0.00057
CGGGTTAA	-0.0694 ± 0.12
GACTTCAA	0.15 ± 0.0026
CTGGTCCC	-0.186 ± 0.015
GCGGGGAA	0.247 ± 0.02
AACCACGG	-0.276 ± 0.0092
AAGGCAAT	0.0342 ± 0.0041
CGTCCCTC	-0.107 ± 0.023
TACATAAA	0.242 ± 0.046
CTCCCCAA	0.309 ± 0.072
CATATTAC	0.146 ± 0.071
AATTGTAA	0.165 ± 0.011
ATTCATAG	0.0979 ± 0.039

Sequence	PBM 8-mer E-score
AGGATAAT	0.148 ± 0.024
AACCCTCT	-0.0379 ± 0.0099
AGTAGAAA	0.1174 ± 0.00047
CCGCGCGC	0.01 ± 0.0081
CTGATATA	0.0373 ± 0.023
CAACACCC	0.252 ± 0.0077
ATGCGAGG	0.2342 ± 0.0017
GTATATAA	0.119 ± 0.015
AGCTTCTA	-0.0235 ± 0.043
ACGTGAGC	0.0717 ± 0.062
AATGCATG	0.26 ± 0.017
TGATGGCA	0.0723 ± 0.063
ATATCCTA	0.0634 ± 0.0093
CACGCGTC	0.2 ± 0.0088
GGGGTCAA	0.109 ± 0.11
ATACAACC	-0.0388 ± 0.043
CAATGCTA	0.00426 ± 0.07
AAAAACGA	0.256 ± 0.03
GCGTGATA	0.113 ± 0.028
ATACAGTC	-0.00634 ± 0.095
CGTTTAAC	0.0567 ± 0.0093
ACGCGCCC	0.00592 ± 0.048

Sequence	PBM 8-mer E-score
ATCGTCCG	-0.149 ± 0.027
TTCCCAAA	0.0153 ± 0.013
ATAAGTAT	0.125 ± 0.033
CATAAATA	0.293 ± 0.029
ATTGCTAA	-0.034 ± 0.043
TATATGAA	0.159 ± 0.022
CAGTCTGG	-0.18 ± 0.038
ACTTTCTG	-0.0565 ± 0.016
AAGTGGGA	0.281 ± 0.018
AACATTAA	0.0201 ± 0.011
CGTTAACC	0.0325 ± 0.077
CTTAATTC	0.173 ± 0.039
ACATCATA	0.243 ± 0.0089
ATTTGTTC	0.15 ± 0.058
CCAACGAA	-0.0751 ± 0.0019
CTAGTAAA	0.11 ± 0.069
ACCCTCCC	0.289 ± 0.04
AGAATTGG	0.092 ± 0.037
CTATATAA	0.0927 ± 0.03
TACCCCTA	0.316 ± 0.0051
TATGATAA	0.0883 ± 0.068
GGCTCCGA	-0.22 ± 0.014

Sequence	PBM 8-mer E-score
ATTAACTA	0.237 ± 0.012
ATAAAAAT	0.136 ± 0.028
ATAGCAAG	0.157 ± 0.0043
ATTGATGA	0.0883 ± 0.037
CGGGGGTA	0.0309 ± 0.084
CGGCGGGC	-0.184 ± 0.073
CACACAAA	0.167 ± 0.033
CCTTTTTC	0.0688 ± 0.1
ACTCTTTG	0.0269 ± 0.0091
GGGAATAA	0.273 ± 0.024
ATGGACCG	-0.222 ± 0.029
CCGATTGA	-0.00849 ± 0.0099
CTGGGGCA	-0.128 ± 0.0081
AATTAGTA	0.281 ± 0.031
GGGCAGAC	-0.0224 ± 0.074
AAAAGTAC	0.239 ± 0.074
AGAGGCCC	-0.0713 ± 0.025
GCCTCCCA	-0.128 ± 0.085
TTACAAAA	0.181 ± 0.03
CATTAATG	0.18 ± 0.016
